# Measurements published in PubChem BioAssay (NCATS).
# Records with an inconclusive call do not appear. Entries that show only a call come without a potency. Unmarked numbers belong to inactive results. Active and inactive are the calls of the source. Calls come from the whole dose curve; as a rule, active = well fitted curve in the direction sought with a large enough effect; inconclusive = small, poorly fitted or top-dose-only effect, or another doubt; inactive = no such curve, though single readings can be large; an effect the other way counts as inactive or inconclusive.
# How the values were obtained:
# [1] = target: Cellular tumor antigen p53 (Homo sapiens) (UniProt P04637); assay: Primary qHTS for small molecule compounds that upregulate eGFP-tagged delta133p53alpha (in N-terminal) cells. (AID 2060322); details: NCI-H358 eGFP-delta133p53alpha fluorescence, 24 h; activation: active compounds read high; note: nearly all actives have a fitted effect of over 75% in size; note: potency is the fitted concentration of half-maximal effect; for activation: series mostly up to about 56 µM
# Summary of the method: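 NCI-H358 cells pre-induced 24 h with 10 ng/ml doxycycline to express N-terminal eGFP-delta133p53alpha, then dosed 24 h at 37C without doxycycline; fixed, Hoechst-stained, GFP intensity by laser scanning cytometry, normalized to DMSO (0%) and 57.5 uM 5-azacytidine (100%).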
# [2] = target: Aldehyde dehydrogenase, mitochondrial (Homo sapiens) (UniProt P05091); assay: qHTS for Inhibitors of the Aldehyde Dehydrogenase Family (ALDH2) Primary screen (AID 2061308); note: nearly all actives have a fitted effect of over 55% in size
# [3] = target: Retinaldehyde dehydrogenase 3 (Homo sapiens) (UniProt P47895); assay: qHTS for Inhibitors of the Aldehyde Dehydrogenase Family (ALDH1A3) Primary screen (AID 2061315)
# Chain of Cellular tumor antigen p53 (Homo sapiens) (P04637 whole entry, looked up): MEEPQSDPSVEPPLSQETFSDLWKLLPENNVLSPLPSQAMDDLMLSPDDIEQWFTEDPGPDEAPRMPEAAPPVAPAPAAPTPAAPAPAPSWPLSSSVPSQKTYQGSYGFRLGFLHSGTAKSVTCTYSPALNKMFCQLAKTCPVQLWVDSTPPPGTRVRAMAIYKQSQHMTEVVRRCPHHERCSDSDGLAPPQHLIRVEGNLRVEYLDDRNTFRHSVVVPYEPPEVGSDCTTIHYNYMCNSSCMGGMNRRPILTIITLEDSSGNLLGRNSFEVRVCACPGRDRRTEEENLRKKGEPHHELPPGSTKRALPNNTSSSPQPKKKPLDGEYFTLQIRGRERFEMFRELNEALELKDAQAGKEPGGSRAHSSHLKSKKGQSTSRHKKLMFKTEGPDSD
Compound,activation [1],Potency [2],Potency [3],Potency [1]
Clc1ccc(Nc2nc3ccccc3c3nc(C4CCCCC4)[nH]c23)cc1Cl,22%,inactive,inactive,
C=CCc1ccc(O[C@@H]2O[C@H](CO)[C@@H](O)[C@H](O)[C@H]2O)c(O[C@@H]2O[C@H](CO)[C@@H](O)[C@H](O)[C@H]2O)c1,-13.7%,inactive,inactive,
C=C1C2(CCC(=O)OC2(C)C)CC(OC(=O)/C(C)=C/C)C2(C)C13OC14C(=O)OC(C)(C(=O)C12C(=O)OC4C)C3OC(C)=O (stereo unspecified),-0.763%,inactive,inactive,
C=C1CC/C=C(/CO)C(=O)C[C@@H]2[C@@H]1C[C@@]2(C)COC(C)=O,11.5%,inactive,inactive,
COc1ccc(C(=O)Nc2ncc(-c3ccc(C(=O)O)cc3)s2)cc1,,inactive,inactive,10.7 µM (active)
CC(C)(C)c1ccc(S(=O)(=O)Nc2ccc(Cl)cc2C(=O)c2cc[n+]([O-])cc2)cc1,-16.3%,inactive,inactive,
CC(=O)OC12CC(C)C(OC(=O)c3ccccc3)C1/C=C(/C)C(OC(=O)c1ccccc1)CC(=O)C(C)(C)/C=C/C(C)C2=O (stereo unspecified),-7.14%,inactive,inactive,
OC[C@H]1O[C@@H](Oc2cc(O)c3c(c2)O[C@@H](c2ccc(O)cc2)[C@H](O)C3)[C@H](O)[C@@H](O)[C@@H]1O,4.46%,inactive,inactive,
C[C@]1(O)CC[C@@H]2C(C(=O)O)=CO[C@@H](O[C@@H]3O[C@H](COC(=O)/C=C/c4ccc(O)c(O)c4)[C@@H](O)[C@H](O)[C@H]3O)[C@@H]21,0%,inactive,inactive,
CC(C)C1NC(=O)C(CC2(O)c3ccccc3N3C(=O)C(Cc4ccccc4)NC32)NC1=O (stereo unspecified),-9.82%,inactive,inactive,
C=CC1(C)C=C2C(O)CC3C(C)(C(=O)O)CCCC3(C)C2CC1 (stereo unspecified),8.04%,inactive,inactive,
CCN1CCN(Cc2ccc(NC(=O)c3ccc(C)c(Oc4ccnc5[nH]ccc45)c3)cc2C(F)(F)F)CC1,,inactive,inactive,14.8 µM (active)
Cc1cnc(NC(=O)Nc2cc(Br)c(C)cc2OCC2CNCCO2)cn1 (stereo unspecified),11.6%,inactive,inactive,
C=CC1(C)CC2CCC3C(C)(C(=O)O)CCCC3(C)C2=CC1=O (stereo unspecified),-16%,inactive,inactive,
CC1(C)CCC[C@]2(C)[C@H]3CC(=O)O[C@]3(C)CC[C@@H]12,20.3%,inactive,inactive,
CN(C)CCCn1cc(C2=C(c3c[nH]c4ccccc34)C(=O)NC2=O)c2ccccc21,,inactive,inactive,30.1 µM (active)
C/C1=C\CCC(C)CCO[C@@H]2O[C@H](CO[C@@H]3OC[C@H](O)[C@H](O)[C@H]3OC1=O)[C@@H](O)[C@H](O)[C@H]2O (stereo partly specified),-24.1%,inactive,inactive,
CC1OC(OC2C(OC3C(O[C@H]4CC[C@@]5(C)C(CC[C@]6(C)C5C(=O)C=C5C7CC(C)(C)CC(O)[C@]7(C)CC[C@]56C)C4(C)C)OC(C(=O)O)C(O)C3O)OCC(O)C2O)C(O)C(O)C1O (stereo partly specified),2.29%,inactive,inactive,
CC1(C(=O)O)CCCC2(C)C3CC4C5CC3(CCC12)CC45C (stereo unspecified),17.9%,inactive,inactive,

Compound,activation [1],Potency [2],Potency [3],Potency [1]
Cc1nc(N2CCN(C(=O)c3ccco3)CC2)c2c3c(sc2n1)CCCC3,-12.9%,inactive,inactive,
CC1(C)CCCC2(C)C(CO)C3CCC2C31 (stereo unspecified),24.1%,inactive,inactive,
NC1CCC(Nc2cc(-c3cccc(NCc4cccc(F)c4)n3)c(Cl)cn2)CC1 (stereo unspecified),,inactive,inactive,1.51 µM (active)
COC(=O)c1ccnc(-c2cc(C(=O)Nc3ccc(C4(N)CC4)cc3)ccn2)c1,1.67%,inactive,inactive,
C=C1C(=O)O[C@H]2[C@H]1[C@@H](OC(=O)/C(C)=C\C)C[C@]1(C)O[C@@H]1[C@H]1O[C@H]1C(=C)[C@H]2O,-10.7%,inactive,inactive,
COc1cc(Cc2cnc(N)nc2N)c(C(C)C)cc1OC,-15.2%,inactive,inactive,
CC(=O)O[C@@H]1[C@@H](CO)O[C@@](CO)(O[C@H]2O[C@H](COC(=O)/C=C/c3ccccc3)[C@@H](O)[C@H](O)[C@H]2O)[C@H]1O,2.29%,inactive,inactive,
CC(=O)OC1(C)CC(O)C2(O)C=COC(OC3OC(CO)C(O)C(O)C3O)C12 (stereo unspecified),-16.8%,inactive,inactive,
COC(=O)C1(C)c2[nH]c3ccccc3c2CCN1C(=O)CCl (stereo unspecified),,inactive,inactive,30.1 µM (active)
O=C1[C@H](O[C@@H]2O[C@H](CO)[C@@H](O)[C@H](O)[C@H]2O)Oc2ccccc2N1O,14.3%,inactive,inactive,
COc1cn(-c2ccc(-n3cccn3)cc2F)nc(-c2ccnn2-c2ccccc2)c1=O,0%,inactive,inactive,
C[C@@H]1C[C@H]2[C@@H]3CCC4=CC(=O)C=C[C@]4(C)[C@@]3(F)[C@@H](O)C[C@]2(C)[C@@]1(O)C(=O)COP(=O)(O)O,-5.67%,inactive,inactive,
CC(C(=O)Nc1cc(C#N)ccc1CCCC(=O)O)c1ccc(F)c2ccccc12 (stereo unspecified),17.9%,inactive,inactive,
CC12CCC3c4ccc(O)cc4CCC3C1CCC2OC1OC(C(=O)O)C(O)C(O)C1O (stereo unspecified),-11.7%,inactive,inactive,
NC(=NCCCCCCN=C(N)/N=C(\N)Nc1ccc(Cl)cc1)/N=C(\N)Nc1ccc(Cl)cc1,,inactive,inactive,30.1 µM (active)
C[C@H]1[C@H](C)CC[C@]2(C(=O)O)CC[C@]3(C(=O)O)C(=CCC4[C@@]5(C)CC[C@H](O[C@@H]6O[C@H](C)[C@@H](O)[C@H](O)[C@H]6O)C(C)(C)C5CC[C@]43C)[C@H]12 (stereo partly specified),-5.36%,inactive,inactive,
CCC(C)(C)C1CCc2c(sc(NC(=O)c3ccc(Br)cc3)c2C#N)C1 (stereo unspecified),-0.333%,inactive,inactive,
COc1ccccc1NC(=O)OCC1CCN(C(=O)OC(C)(C)C)CC1,-5.67%,inactive,inactive,
COc1ccc(CN2CCN(CCCSc3cc(C(C)(C)C)c(O)c(C(C)(C)C)c3)CC2)c(OC)c1OC,16.3%,inactive,inactive,

Compound,activation [1],Potency [2],Potency [3],Potency [1]
CC(C)(O)CC(CO)NC(=O)CC(O)CC(=O)Cc1ccccc1 (stereo unspecified),22.1%,inactive,inactive,
CC1CC[C@]2(C(=O)O)CC[C@]3(C(=O)O)C(=CCC4[C@@]5(C)CC[C@H](O[C@@H]6O[C@H](CO)[C@@H](O)[C@H](O)[C@H]6O)C(C)(C)C5CC[C@]43C)C2C1C (stereo partly specified),0.893%,inactive,inactive,
COC1(CC(C)C)NC(=O)C(O)(Cc2ccccc2)NC1=O (stereo unspecified),-16.8%,inactive,inactive,
OC[C@H]1O[C@@H](OCCc2ccc(O)cc2)[C@H](O)[C@@H](O)[C@@H]1O,-13.7%,inactive,inactive,
COc1ccc(CNCc2cccc3ccccc23)cc1,-2.33%,inactive,inactive,
C=C[C@@](C)(O)CC/C=C(\C)C(=O)O[C@@H]1[C@@H]2O[C@]2(C)[C@H]2[C@H](O[C@@H]3O[C@H](CO)[C@@H](O)[C@H](O)[C@H]3O)OC=C[C@@]12O,-3.57%,inactive,inactive,
C=CC/C=C\C/C=C\CCCCCCCc1cccc(O)c1C(=O)O,8.04%,inactive,inactive,
Cn1c(=O)n(-c2ccc(C(C)(C)C#N)cc2)c2c3cc(C#Cc4cccnc4)ccc3ncc21,26.8%,inactive,inactive,
CC(=O)N[C@H]1CCN(c2ccc(C3=NOC(CN[S+](=O)([O-])C(C)C)C3)cc2F)C1 (stereo partly specified),11.7%,inactive,inactive,
CC1CCC2C(C)(C)C(O)C(O)CC2(C)C12Cc1c(O)cc(CO)c(C=O)c1O2 (stereo unspecified),0.763%,inactive,inactive,
CC1C(OC(=O)c2ccccc2)C(O)C2C(C(=O)O)=COC(OC3OC(CO)C(O)C(O)C3O)C12 (stereo unspecified),-16%,inactive,inactive,
Cc1onc(C(=O)N2CCN(C(c3ccc(Cl)cc3)c3ccc(Cl)cc3)CC2)c1[N+](=O)[O-],10.7%,inactive,inactive,
C=C1CCC2C(C)(C)CCC[C@]2(C)[C@H]1CC/C(C)=C/C(=O)O (stereo partly specified),-3.82%,inactive,inactive,
C=C(C)C(=O)O[C@H]1[C@H]2C(=C)C(=O)O[C@@H]2C[C@@H](C)/C=C\C(=O)[C@](C)(O)[C@@H]1OC(C)=O,,inactive,inactive,4.65 µM (active)
C[C@@H]1C[C@H]2O[C@@]3(O[C@@H]2C(C)(C)O)C(O)[C@@]2(C)C4CCC5C(C)(C)[C@@H](O[C@H]6OC[C@H](O)[C@@H](O)[C@@H]6O)CC[C@@]56C[C@@]46CC[C@]2(C)C13 (stereo partly specified),-26.7%,inactive,inactive,
COC(=O)c1ccnc(-c2cc(C(=O)NCCc3ccccc3)ccn2)c1,3.67%,inactive,inactive,
O=C(CCc1ccccc1)N1CCC(O)(Cn2cnc3cc(Cl)ccc3c2=O)CC1,-13.7%,inactive,inactive,
C=C(C(=O)O)C1CCC2(C)CCC(O)C(C)(O)C2C1 (stereo unspecified),8.04%,inactive,inactive,
CC1(C)CCC[C@@]2(C)[C@H]1[C@H](O)C=C(CO)[C@]2(O)CO,-1.53%,inactive,inactive,
